Assay results from PubChem BioAssay AID1159580 (chemical genetic matrix, 2015).
Values joined by “and” are separate entries in the source; they are usually repeats but may differ in a detail not shown here. Equal entries are not always repeated. The campaign covered roughly 5,500 compounds. About 2,000 (36%) were called active. Not shown: some 18% with an inconclusive outcome. Rule as the data show it: active = normalized growth mostly below about 0.91 (no sharp cut-off); inconclusive = no clear call, values can overlap the other calls; inactive = mostly above about 0.92. This is one part of the list.

Test: chemical genetic growth profiling, strain panel (AID 1159580);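 also: tested at 20 µM; growth read once vehicle control cultures reached saturation at 30 °C; 1 = growth at the plate median or of vehicle wells; lower values mean less growth of the strain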
Conditions: growth OD

Measured: normalized growth

O=C(O)c1cc2cc(F)ccc2[nH]1
inactive: S. cerevisiae deletion strains, locus YJR075W, strain HOC1, active compounds read low 1.01 | S. cerevisiae deletion strains, locus YKL009W, strain mrt4, active compounds read low 1 | S. cerevisiae deletion strains, locus YKL068W, active compounds read low 1.01 | S. cerevisiae deletion strains, locus YKL085W, strain MDH1 (second series), active compounds read low 1.01 | S. cerevisiae deletion strains, locus YKL085W, strain MDH1, active compounds read low 1.01 | S. cerevisiae deletion strains, locus YKL160W, strain elf1, active compounds read low 0.974 | S. cerevisiae deletion strains, locus YKL190W, strain CNB1, active compounds read low 0.999 | S. cerevisiae deletion strains, locus YKR001C, strain vps1, active compounds read low 1.02 | S. cerevisiae deletion strains, locus YKR026C, strain gcn3, active compounds read low 0.949 | S. cerevisiae deletion strains, locus YKR091W, strain srl3, active compounds read low 0.968 | S. cerevisiae deletion strains, locus YLL001W, strain dnm1, active compounds read low 0.976 | S. cerevisiae deletion strains, locus YLL026W, active compounds read low 0.996 | S. cerevisiae deletion strains, locus YLL041C, strain sdh2, active compounds read low 0.97 | S. cerevisiae deletion strains, locus YLR027C, strain aat2, active compounds read low 0.99 | S. cerevisiae deletion strains, locus YLR039C, strain RIC1, active compounds read low 1.02 | S. cerevisiae deletion strains, locus YLR058C, strain SHM2, active compounds read low 1.01 | S. cerevisiae deletion strains, locus YLR102C, strain apc9, active compounds read low 1.02 | S. cerevisiae deletion strains, locus YLR113W, strain HOG1, active compounds read low 0.948 | S. cerevisiae deletion strains, locus YLR221C, strain rsa3, active compounds read low 0.986 | S. cerevisiae deletion strains, locus YLR258W, strain gsy2, active compounds read low 0.987 | S. cerevisiae deletion strains, locus YLR262C, strain YPT6 (second series), active compounds read low 1 | S. cerevisiae deletion strains, locus YLR262C, strain YPT6, active compounds read low 1.04 | S. cerevisiae deletion strains, locus YLR268W, strain sec22, active compounds read low 1.02 | S. cerevisiae deletion strains, locus YLR320W, strain mms22, active compounds read low 1.01 | S. cerevisiae deletion strains, locus YLR330W, strain CHS5, active compounds read low 1.01 | S. cerevisiae deletion strains, locus YLR342W, strain FKS1 (second series), active compounds read low 1.01 | S. cerevisiae deletion strains, locus YLR342W, strain FKS1, active compounds read low 0.98 | S. cerevisiae deletion strains, locus YLR357W, strain rsc2, active compounds read low 0.976 | S. cerevisiae deletion strains, locus YLR370C, strain arc18, active compounds read low 0.989 | S. cerevisiae deletion strains, locus YLR371W, strain rom2, active compounds read low 1.01 | S. cerevisiae deletion strains, locus YLR384C, strain iki3, active compounds read low 0.965 | S. cerevisiae deletion strains, locus YLR418C, strain cdc73, active compounds read low 1.05 | S. cerevisiae deletion strains, locus YML016C, strain PPZ1, active compounds read low 1.01 | S. cerevisiae deletion strains, locus YML032C, strain rad52, active compounds read low 1.02 | S. cerevisiae deletion strains, locus YML120C, strain ndi1, active compounds read low 0.995 | S. cerevisiae deletion strains, locus YML124C, strain tub3, active compounds read low 1.01 | S. cerevisiae deletion strains, locus YMR058W, strain fet3, active compounds read low 0.985 | S. cerevisiae deletion strains, locus YMR078C, strain ctf18, active compounds read low 1.02 | S. cerevisiae deletion strains, locus YMR125W, strain sto1, active compounds read low 0.948 | S. cerevisiae deletion strains, locus YMR129W, active compounds read low 0.982 | S. cerevisiae deletion strains, locus YMR205C, strain PFK2, active compounds read low 1.03 | S. cerevisiae deletion strains, locus YMR223W, strain ubp8, active compounds read low 1.02 | S. cerevisiae deletion strains, locus YMR231W, strain pep5, active compounds read low 0.992 | S. cerevisiae deletion strains, locus YMR263W, strain SAP30, active compounds read low 1.01 and 0.999 | S. cerevisiae deletion strains, locus YMR307W, strain GAS1, active compounds read low 1.05 | S. cerevisiae deletion strains, locus YNL067W, strain RPL9B, active compounds read low 1.02 | S. cerevisiae deletion strains, locus YNL071W, strain lat1, active compounds read low 0.984 | S. cerevisiae deletion strains, locus YNL128W, strain TEP1, active compounds read low 1 | S. cerevisiae deletion strains, locus YNL153C, strain GIM3, active compounds read low 1.01 | S. cerevisiae deletion strains, locus YNL175C, strain NOP13, active compounds read low 0.952 | S. cerevisiae deletion strains, locus YNL183C, strain NPR1, active compounds read low 0.908 | S. cerevisiae deletion strains, locus YNL197C, strain WHI3, active compounds read low 0.949 | S. cerevisiae deletion strains, locus YNL209W, strain ssb2, active compounds read low 0.983 | S. cerevisiae deletion strains, locus YNL224C, strain SQS1, active compounds read low 0.973 | S. cerevisiae deletion strains, locus YNL233W, strain BNI4, active compounds read low 1.01 | S. cerevisiae deletion strains, locus YNL248C, strain rpa49, active compounds read low 0.969 | S. cerevisiae deletion strains, locus YNL250W, strain rad50, active compounds read low 1.01 | S. cerevisiae deletion strains, locus YNL271C, strain bni1, active compounds read low 1.01 | S. cerevisiae deletion strains, locus YNL298W, strain CLA4, active compounds read low 1.03 | S. cerevisiae deletion strains, locus YNL307C, strain MCK1, active compounds read low 1.02 | S. cerevisiae deletion strains, locus YNL322C, strain KRE1 (second series), active compounds read low 0.99 | S. cerevisiae deletion strains, locus YNL322C, strain KRE1, active compounds read low 1.01 and 0.971 | S. cerevisiae deletion strains, locus YNR049C, strain mso1, active compounds read low 0.97 | S. cerevisiae deletion strains, locus YNR052C, strain pop2, active compounds read low 1.02 | S. cerevisiae deletion strains, locus YOL006C, strain TOP1, active compounds read low 1.05 | S. cerevisiae deletion strains, locus YOL012C, strain htz1 0.97 | S. cerevisiae deletion strains, locus YOL147C, strain pex11, active compounds read low 1.01 | S. cerevisiae deletion strains, locus YOR001W, strain rrp6, active compounds read low 0.961 | S. cerevisiae deletion strains, locus YOR061W, strain CKA2, active compounds read low 1.01 | S. cerevisiae deletion strains, locus YOR069W, strain VPS5, active compounds read low 0.998 | S. cerevisiae deletion strains, locus YOR070C, strain gyp1, active compounds read low 1 | S. cerevisiae deletion strains, locus YOR080W, strain dia2, active compounds read low 0.977 | S. cerevisiae deletion strains, locus YOR083W, strain WHI5 (second series), active compounds read low 0.964 | S. cerevisiae deletion strains, locus YOR083W, strain WHI5, active compounds read low 0.965 | S. cerevisiae deletion strains, locus YOR106W, strain vam3, active compounds read low 0.972 | S. cerevisiae deletion strains, locus YOR136W, strain idh2, active compounds read low 1.02 | S. cerevisiae deletion strains, locus YOR144C, strain elg1, active compounds read low 1.01 | S. cerevisiae deletion strains, locus YOR184W, strain ser1, active compounds read low 1.02 | S. cerevisiae deletion strains, locus YOR231W, strain MKK1, active compounds read low 0.986 | S. cerevisiae deletion strains, locus YOR265W, strain rbl2, active compounds read low 0.98 | S. cerevisiae deletion strains, locus YOR270C, strain vph1, active compounds read low 1.03 | S. cerevisiae deletion strains, locus YOR290C, strain snf2, active compounds read low 0.946 | S. cerevisiae deletion strains, locus YOR316C, strain cot1, active compounds read low 1.02 | S. cerevisiae deletion strains, locus YPL051W, strain arl3, active compounds read low 0.997 | S. cerevisiae deletion strains, locus YPL055C, strain LGE1, active compounds read low 1.01 and 1.02 | S. cerevisiae deletion strains, locus YPL078C, strain atp4, active compounds read low 0.956 | S. cerevisiae deletion strains, locus YPL106C, strain sse1, active compounds read low 0.938 | S. cerevisiae deletion strains, locus YPL240C, strain hsp82, active compounds read low 0.963 | S. cerevisiae deletion strains, locus YPL241C, strain CIN2, active compounds read low 0.992 and 0.993 | S. cerevisiae deletion strains, locus YPL256C, strain CLN2, active compounds read low 1.01 | S. cerevisiae deletion strains, locus YPR119W, strain clb2, active compounds read low 1.01 | S. cerevisiae deletion strains, locus YPR141C, strain kar3, active compounds read low 1.01 | S. cerevisiae deletion strains, locus YPR163C, strain tif3, active compounds read low 1.01 | S. cerevisiae deletion strains, locus YPR167C, strain met16, active compounds read low 1.02 | S. cerevisiae deletion strains, strain wtn01, active compounds read low 1.02 | S. cerevisiae strains, strain wild type, active compounds read low 0.979
